The record followed here is PubChem BioAssay.

SMILES strings stand for the structures. The source made the active and inactive calls.

Experiment [1] in a line: optical density shifts of acrAB sulA E. coli – strain DRC41, OD650, 48 h, E. coli filamentation inducer project, primary screen (AID 1152).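 Further: E. coli MC1000 strain DRC41 lacking acrAB efflux pump and sulA.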 As to conditions: higher = more signal, called active from +8 up or from −8 down.
Experiment [2] can be described thus: probe aLefty1 binding on compound microarray – biochemical, small-molecule microarray, 635/667 nm fluorescence, primary screen (AID 1153).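 Further: score merges spot fluorescence with signal-to-noise ratio from the scanned slide images.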 As to conditions: higher = more signal.
Experiment [3] is described as follows: plasmodial surface anion channel blockers, osmotic lysis – cell-based, P. falciparum Indochina, OD700, 1 h, primary screen (AID 1154). As to conditions: P. falciparum Indochina infected RBC osmotic lysis, higher = more signal, called active from +8 up or from −8 down.
Experiment [4] is described as follows: plasmodial surface anion channel blockers, osmotic lysis – cell-based, P. falciparum Indochina, OD700, 2 h, primary screen (AID 1155).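 Further: lysis reports solute entry through the parasite surface anion channel PSAC.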 As to conditions: P. falciparum Indochina infected erythrocytes, higher = more signal, called active from +8 up or from −8 down.
Experiment [5] in a line: changes in parasitized red cell lysis, either direction – P. falciparum Indochina, OD700, 3 h, PSAC antagonist project, primary screen (AID 1156). As to conditions: P. falciparum-infected erythrocytes, osmotic lysis, higher = more signal, called active from +8 up or from −8 down.
Experiment [6] is described as follows: plasmodial surface anion channel blockers, osmotic lysis – cell-based, P. falciparum Indochina, OD700, 18 h, primary screen (AID 1157). As to conditions: P. falciparum Indochina infected erythrocytes, osmotic lysis OD700, 18 h; higher = more signal, called active from +8 up or from −8 down.
Experiment [7] in a line: S6 kinase pathway phospho-S6 level changes – cell-based, A549, cytoblot, luminescence, serum-stimulated, primary screen (AID 1158).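 Further: serum-stimulated A549 lung adenocarcinoma cells; signal is phosphorylated S6 detected by cytoblot immunostaining with HRP secondary.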 The following applies: 5 h, higher = more signal.
The target in experiment [8] is NADPH oxidase 2 (Homo sapiens) (UniProt P04839). Nature of the experiment: compounds shifting NOX2 Amplex Red fluorescence – cell-based, HEK293-NOX2, PMA-stimulated, NOX inhibitor project, primary screen (AID 1159). Further: test concentration not given here. As to conditions: 45 min, higher = more signal, called active from +8 up or from −8 down.
Sequence of NADPH oxidase 2 (Homo sapiens) (P04839 whole entry, looked up): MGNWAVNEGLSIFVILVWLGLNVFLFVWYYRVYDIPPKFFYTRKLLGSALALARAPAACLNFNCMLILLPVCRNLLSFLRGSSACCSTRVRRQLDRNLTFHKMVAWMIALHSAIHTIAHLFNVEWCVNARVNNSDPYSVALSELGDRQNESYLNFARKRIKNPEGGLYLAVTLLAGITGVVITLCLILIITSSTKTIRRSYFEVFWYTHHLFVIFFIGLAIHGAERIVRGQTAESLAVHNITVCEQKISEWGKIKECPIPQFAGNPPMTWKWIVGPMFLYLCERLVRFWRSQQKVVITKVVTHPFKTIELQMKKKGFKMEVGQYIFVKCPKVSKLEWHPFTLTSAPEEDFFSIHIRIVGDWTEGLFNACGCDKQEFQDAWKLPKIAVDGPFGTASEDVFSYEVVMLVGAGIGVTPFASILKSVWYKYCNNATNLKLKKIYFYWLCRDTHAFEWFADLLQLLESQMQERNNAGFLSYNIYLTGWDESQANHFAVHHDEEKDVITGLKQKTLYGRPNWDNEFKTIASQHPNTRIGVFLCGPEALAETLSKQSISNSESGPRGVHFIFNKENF
Experiment [9] has as its target NADPH oxidase 4 (Homo sapiens) (UniProt Q9NPH5). Nature of the experiment: compounds shifting NOX4 Amplex Red fluorescence – cell-based, HEK293-NOX4, tetracycline-induced, NOX inhibitor project, primary screen (AID 1160). The following applies: HEK293-NOX4, Amplex Red H2O2 fluorescence, 45 min; higher = more signal, called active from +8 up or from −8 down.
Experiment [10] deals with NADPH oxidase 5 (Homo sapiens) (UniProt Q96PH1). Nature of the experiment: compounds shifting NOX5 Amplex Red fluorescence – cell-based, HEK293-NOX5, NOX inhibitor project, primary screen (AID 1161). As to conditions: HEK293-NOX5, ionomycin, 45 min, higher = more signal.
Sequence of NADPH oxidase 5 (Homo sapiens) (Q96PH1 whole entry, looked up): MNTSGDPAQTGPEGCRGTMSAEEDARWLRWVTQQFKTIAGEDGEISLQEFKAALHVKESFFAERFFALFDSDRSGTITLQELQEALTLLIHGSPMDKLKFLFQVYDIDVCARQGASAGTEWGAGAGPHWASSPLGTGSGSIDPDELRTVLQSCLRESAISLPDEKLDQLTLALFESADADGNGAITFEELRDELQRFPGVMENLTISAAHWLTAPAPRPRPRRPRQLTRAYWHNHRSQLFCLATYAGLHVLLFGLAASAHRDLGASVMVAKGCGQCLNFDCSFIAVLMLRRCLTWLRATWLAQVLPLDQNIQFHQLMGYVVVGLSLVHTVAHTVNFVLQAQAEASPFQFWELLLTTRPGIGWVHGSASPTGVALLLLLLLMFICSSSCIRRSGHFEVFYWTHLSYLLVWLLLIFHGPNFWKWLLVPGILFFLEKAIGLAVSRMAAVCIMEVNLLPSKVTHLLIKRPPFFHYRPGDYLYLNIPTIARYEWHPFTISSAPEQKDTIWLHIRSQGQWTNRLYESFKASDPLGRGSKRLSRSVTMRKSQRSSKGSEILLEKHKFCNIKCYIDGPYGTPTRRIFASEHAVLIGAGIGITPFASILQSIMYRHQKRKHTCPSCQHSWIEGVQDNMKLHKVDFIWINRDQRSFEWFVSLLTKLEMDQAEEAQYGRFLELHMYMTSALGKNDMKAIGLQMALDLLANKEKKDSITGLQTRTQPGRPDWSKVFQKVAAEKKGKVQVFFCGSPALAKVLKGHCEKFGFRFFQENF

Sequence of NADPH oxidase 4 (Homo sapiens) (Q9NPH5 whole entry, looked up): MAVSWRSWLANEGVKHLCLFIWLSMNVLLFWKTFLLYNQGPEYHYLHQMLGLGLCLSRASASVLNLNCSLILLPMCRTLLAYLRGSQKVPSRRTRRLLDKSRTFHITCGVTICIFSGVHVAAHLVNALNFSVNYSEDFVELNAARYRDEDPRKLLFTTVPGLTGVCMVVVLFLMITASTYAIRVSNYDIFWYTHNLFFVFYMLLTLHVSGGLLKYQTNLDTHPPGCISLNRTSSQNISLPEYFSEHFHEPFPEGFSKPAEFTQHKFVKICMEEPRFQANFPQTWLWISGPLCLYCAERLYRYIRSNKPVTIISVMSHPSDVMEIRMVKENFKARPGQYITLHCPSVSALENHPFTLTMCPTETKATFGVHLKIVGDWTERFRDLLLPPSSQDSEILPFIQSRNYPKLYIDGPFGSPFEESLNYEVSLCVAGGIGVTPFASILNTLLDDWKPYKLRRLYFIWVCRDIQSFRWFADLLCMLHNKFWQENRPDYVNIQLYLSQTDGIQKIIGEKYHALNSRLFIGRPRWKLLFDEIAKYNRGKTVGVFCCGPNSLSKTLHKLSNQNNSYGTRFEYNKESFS

Consider `COC(=O)C(CC#Cc1ccc2c(c1)[C@]1(C(=O)N2)[C@H](c2ccc(O)cc2)N2[C@H](c3ccccc3)[C@H](c3ccccc3)OC(=O)[C@H]2[C@@H]1C(=O)N1CCCCCCC1)C(=O)OC`, for which the z-score was 1.11 (inactive) in [1]; 0.53 (inactive) in experiment [3]; -1.11 (inactive) in experiment [4]; -0.677 (inactive) in [5]; -2.43 (inactive) in experiment [6]; 3.01 in experiment [7]. For the same molecule, the z-score was 0.953 (inactive) in experiment [8], 0.181 (inactive) in experiment [9] and 1.63 in experiment [10]. Besides, the composite z-score in [2] came to 1.69.
On to `Cc1cccc([C@H]2C[C@H]3C(I)=C[C@@H]2C(=O)[C@]32CO2)c1`, for which the z-score in experiment [1] is -0.894 (inactive); in experiment [3], -0.0459 (inactive); in experiment [4], 0.0962 (inactive); in experiment [5], 0.0129 (inactive); in experiment [6] it was -0.0624 (inactive); in experiment [7] it was 0.0314. The z-score in experiment [8] was -0.942 (inactive); in [9], -0.0919 (inactive); in [10], -0.835. Further, the composite z-score in experiment [2] was -0.0559.
As for `[N-]=[N+]=NCc1ccccc1C[C@]1(C(=O)N2CCOCC2)COC(c2ccc(OCCCO)cc2)=N1`, the z-score in experiment [1] is 2.57 (inactive); in [3], 26.6 (active); in [4], 15 (active); in [5], 3.85 (inactive); in experiment [6], 2.64 (inactive); in experiment [7] it was 0.338. Also, the values for the z-score in [8], in experiment [9] and in experiment [10] were -3.84 (inactive), -0.698 (inactive) and -3.14, respectively. In experiment [2], the composite z-score was 0.691.
`O=C1OCCC=C[C@H]2OC34C=CCN(c5ccc(Cl)cc5)C(=O)[C@H]3N(CCCCCCO)C(=O)[C@@H]4C12` (stereo not given in full): the z-score was 1.96 (inactive) in experiment [1]; 0.769 (inactive) in [3]; 0.138 (inactive) in experiment [4]; 1.13 (inactive) in [5]; 0.255 (inactive) in experiment [6]; 0.551 in experiment [7]. The z-score is 1.47 (inactive) in [8], 0.036 (inactive) in [9] and 2.61 in experiment [10]. For the same molecule, the composite z-score in experiment [2] was -0.0292.
As to `COC(=O)[C@@]1(Cc2ccc(F)cc2)[C@H]2c3cc(C(=O)N(C)C)n(Cc4ccc(O)c(OC)c4)c3C[C@H]2CN1C(=O)c1ccccc1`, the z-score in experiment [1] is -1.45 (inactive); in [3], 3.77 (inactive); in experiment [4] it was -0.164 (inactive); in [5], 1.74 (inactive); in experiment [6], -1.74 (inactive); in experiment [7], 2. Moreover, the z-score in experiment [8] was -2.68 (inactive); in experiment [9] it was -5.32 (inactive); in experiment [10] it was -1.16. The molecule also showed a composite z-score in experiment [2] of 0.681.
As to `Cc1ccc(S[C@]2(C(=O)NCC(C)C)CC(=O)N(C3Cc4ccccc4C3)[C@@H]2c2ccc(CO)cc2I)cc1`, the z-score was -0.715 (inactive) in experiment [1]; 2.92 (inactive) in experiment [3]; 0.768 (inactive) in experiment [4]; 0.708 (inactive) in [5]; 0.475 (inactive) in [6]; -0.447 in [7]. Also, the z-score in [8] is 1.25 (inactive); in experiment [9] it was 0.0492 (inactive); in experiment [10], 1.47. Besides, the composite z-score in [2] was -0.192.
`CC(=O)NCCCC[C@@H]1NC(=O)[C@@H]2C[C@H](C(=O)NCCCCCCN)[C@H](c3cccc(OCCO)c3)N2C1=O`: the z-score in experiment [1] was -0.813 (inactive); in experiment [3] it was 9.65 (active); in [4] it was 0.503 (inactive); in experiment [5] it was 0.819 (inactive); in experiment [6], 0.351 (inactive); in experiment [7] it was -0.42. Also, the z-score in experiment [8] is 0.892 (inactive); in [9], 0.353 (inactive); in experiment [10], -0.568. The molecule further returned a composite z-score in experiment [2] of 0.0455.
In the case of `CN(C)C(=O)[C@@]1(CCC(=O)OC(C)(C)C)N=C(c2ccc(OCCCO)cc2)O[C@H]1c1ccccc1CN=[N+]=[N-]`, the z-score in [1] is 0.476 (inactive); in experiment [3], 14.6 (active); in experiment [4], 1.39 (inactive); in experiment [5], 0.668 (inactive); in experiment [6], 0.447 (inactive); in [7], -0.25. The values for the z-score in experiment [8], in experiment [9] and in [10] were -1.73 (inactive), -0.111 (inactive) and -0.901, respectively. Besides, the composite z-score in [2] was found to be 0.121.
In the case of `O=c1cccc(-c2ccc(F)cc2)o1`, the z-score in experiment [1] was -0.527 (inactive); in [3], 1.74 (inactive); in experiment [4] it was 0.624 (inactive); in experiment [5], -0.099 (inactive); in experiment [6], 0.832 (inactive); in experiment [7] it was -0.387. In addition, the z-score in experiment [8] is 0.227 (inactive); in [9] it was -1.19 (inactive); in experiment [10], -0.184. The composite z-score in [2] came to 0.0367.
Consider `CCCNC(=O)[C@@]1(Sc2ccc(C)cc2)CC(=O)N(C2CCCCC2)[C@@H]1c1ccc(CO)cc1I`, for which the z-score in [1] was -0.629 (inactive); in experiment [3] it was 4.93 (inactive); in [4], 0.465 (inactive); in experiment [5] it was 0.0133 (inactive); in experiment [6], 0.376 (inactive); in experiment [7], -0.328. The z-score in experiment [8] is 0.82 (inactive); in experiment [9], 0.142 (inactive); in experiment [10], 1.61. In experiment [2], this molecule registered a composite z-score of -0.525.
For the molecule `COc1cc(NN2C(C(O)c3cc(OC)c(OC)c(OC)c3)C=CC3C(=O)N(c4ccccc4)C(=O)C32)cc(OC)c1OC` (stereo not given), the z-score in [1] was -1.78 (inactive); in experiment [3], 2.73 (inactive); in experiment [4], -0.577 (inactive); in experiment [5], 1.27 (inactive); in [6], -1.19 (inactive); in experiment [7] it was 1.07. For the same molecule, the z-score is -3.35 (inactive) in experiment [8], -4.26 (inactive) in experiment [9] and -6.87 in [10]. In [2], the composite z-score amounted to 1.02.
With `Cc1ccc(N2C(=O)c3ccccc3[C@](C)(C(=O)NCc3ccccc3)[C@@H]2c2ccc(CO)cc2)nc1`, the z-score in experiment [1] is 0.465 (inactive); in experiment [3], 2.01 (inactive); in [4] it was 0.161 (inactive); in experiment [5], 0.385 (inactive); in [6] it was 0.305 (inactive); in [7] it was 0.389. In addition, the values for the z-score in experiment [8], in [9] and in experiment [10] were 0.37 (inactive), -1.75 (inactive) and -0.583, respectively. For the same molecule, in experiment [2], the composite z-score amounted to 0.205.
Turning to `O=C(CS)NCCCCCCNC(=O)[C@@H]1C[C@@H]2C(=O)NCC(=O)N2[C@@H]1c1ccc(O)cc1`, the z-score in experiment [1] was 1.58 (inactive); in [3], 2.54 (inactive); in experiment [4], -0.164 (inactive); in experiment [5], 1.62 (inactive); in experiment [6] it was -1.41 (inactive); in experiment [7], 2.85. In addition, the z-score was 0.266 (inactive) in experiment [8], 0.147 (inactive) in [9] and 1.51 in experiment [10]. Moreover, the composite z-score in [2] is 0.0341.
With `COCC(=C=CC[C@@H](O)c1cccc(OCCO)c1)CCO`, the z-score in experiment [1] is 0.355 (inactive); in experiment [3] it was 2.3 (inactive); in experiment [4], 0.152 (inactive); in experiment [5], 0.691 (inactive); in experiment [6], 0.135 (inactive); in experiment [7], -0.094. The z-score in [8] was -0.274 (inactive); in experiment [9], -0.761 (inactive); in experiment [10], -0.334. In experiment [2], this molecule yielded a composite z-score of 0.0091.
Regarding `[N-]=[N+]=Nc1ccccc1C[C@@]1(C(=O)O)N=C(c2ccc(OCCCO)cc2)O[C@@H]1c1ccccc1N=[N+]=[N-]`, the z-score in experiment [1] is -0.855 (inactive); in [3] it was 29.2 (active); in [4] it was 24.7 (active); in experiment [5], 0.648 (inactive); in experiment [6], 4.53 (inactive); in [7], 0.664. For the same molecule, the z-score in experiment [8] was -0.041 (inactive); in experiment [9], 1.17 (inactive); in experiment [10], 1.57. For the same molecule, the composite z-score in experiment [2] is 0.384.
For `O=C1[C@@H]2[C@@H](CC(COc3ccccc3)=C3[C@@H](CCc4ccccc4)OB(O)C[C@@H]32)C(=O)N1Cc1ccccc1`, the z-score in experiment [1] was -1.45 (inactive); in [3], 11.2 (active); in experiment [4], 2.04 (inactive); in experiment [5] it was -0.791 (inactive); in experiment [6], 0.82 (inactive); in [7], 0.17. Moreover, the z-score in [8] was -0.0449 (inactive); in experiment [9], -0.128 (inactive); in experiment [10], -0.199. In experiment [2], the composite z-score was 0.0089.
